Screening results: PubChem BioAssay, National Center for Advancing Translational Sciences (NCATS)
The list is not random: actives were taken first. Their share in the collection is about 7.4%.
Rab9 prom act – activators of Rab9 promoter; AID 485297; Huh7 Rab9 promoter-luciferase reporter, luminescence, 24 h; Potency, µM (series often up to 9.22 µM), hits mostly activators; hit rate 2.8% among 320,000; further: nearly all actives have a fitted effect of over 60% in size
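Rab9 promoter-driven luciferase in stably transfected Huh7 cells; 1500 cells/well rested 2 h, exposed to compound in DMSO for 24 h at 37 °C, 5% CO2. Luminescence read 10 min after adding luciferase reagent at ambient temperature.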
FLuc modulator – firefly luciferase modulation, counter-screen for miR-21 project. hit rate 6.9% among 360,000. purified FLuc, Km substrates, luminescence inhibition. Potency, µM (titrated, usually from 57.5 µM), most hits filed as inhibitors; further: nearly all actives have a fitted effect of over 55% in size
Target sequence (P08659 whole entry, looked up): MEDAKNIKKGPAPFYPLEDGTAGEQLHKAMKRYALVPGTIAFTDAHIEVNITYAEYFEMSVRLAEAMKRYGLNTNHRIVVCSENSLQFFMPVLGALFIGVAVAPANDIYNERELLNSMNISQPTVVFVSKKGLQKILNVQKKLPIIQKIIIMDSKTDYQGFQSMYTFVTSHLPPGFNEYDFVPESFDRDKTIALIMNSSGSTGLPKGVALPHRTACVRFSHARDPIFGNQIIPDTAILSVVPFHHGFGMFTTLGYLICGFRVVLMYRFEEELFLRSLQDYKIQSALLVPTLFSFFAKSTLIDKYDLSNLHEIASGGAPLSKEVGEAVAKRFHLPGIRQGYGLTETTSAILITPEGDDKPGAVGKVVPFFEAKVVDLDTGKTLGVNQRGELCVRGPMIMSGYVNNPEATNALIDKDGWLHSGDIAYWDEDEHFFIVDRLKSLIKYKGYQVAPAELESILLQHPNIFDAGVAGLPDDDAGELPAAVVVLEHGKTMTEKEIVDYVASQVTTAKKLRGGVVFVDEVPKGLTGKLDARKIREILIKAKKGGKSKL
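Biochemical qHTS of compounds, final roughly 60 µM downward over six points, against 10 nM purified firefly luciferase using Km concentrations of substrates (10 uM D-luciferin, 10 uM ATP) in Tris acetate pH 7.5 buffer; luminescence output.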
ELG1 genotoxic – induces genotoxicity in HEK293T cells with luciferase-tagged ELG1; HEK293T ELG1-luciferase reporter, luminescence, 16 h; Potency, µM (titrated, usually from 46 µM), usual class: activators; hit rate 1.3% among 330,000; further: nearly all actives have a fitted effect of over 60% in size
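HEK293T cells expressing luciferase-tagged ELG1 were treated with compound or DMSO for 16 hr at 37°C. Luciferase activity was then read after 30 min with ONE-Glo at room temperature; rising signal flags genetic stress.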
SMN2 splice up – SMN2 splice variant enhancement; HEK293 SMN2-luciferase splicing reporter, luminescence, 30-36 h; Potency, µM (titrated, usually from 46.1 µM), actives largely listed as activators; hit rate 2.8% among 210,000; AID 1458; further: nearly all actives have a fitted effect of over 55% in size
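HEK293 cells carry an SMN2 […]–luciferase reporter in which exon 7 inclusion puts luciferase in frame. Cells were plated 10-12 h before compound addition, then incubated 30-36 h at 37C. ONE-Glo luminescence was read; sodium butyrate at 4.5 mM final served as control.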
NPC1 promoter act – activates the NPC1 promoter; AID 485313; Huh7 NPC1 promoter luciferase reporter, 24 h; Potency, µM (titrated, usually from 9.22 µM), most hits filed as activators; hit rate 2.4% among 320,000; further: nearly all actives have a fitted effect of over 60% in size
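Luminescence read-out of NPC1 promoter-driven luciferase in stably transfected Huh7 cells; compounds delivered in DMSO and left 24 h at 37C, 5% CO2, qHTS titration format.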
p53 reactivator – re-activators of mutant p53. H1299 p53-A138V BP100-luciferase reporter, luminescence, 24 h. Potency, µM (doses to about 92.2 µM), usual class: activators. hit rate 0.063% among 320,000; further: nearly all actives have a fitted effect of over 45% in size
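H1299 (p53-null), stable ts p53-A138V + BP100-Luc; 1000 cells/well, Opti-MEM/10% FBS; cpd 4 pt, 1:5; 24 h, 37 deg C, 5% CO2; detection reagent 10 min RT; luminescence.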
Hits are given with their value; - = inactive; ? = inconclusive; . = no result given; [ ] = dose if it differs, or a comment. The call rests on the fitted dose curve; in most records, active means well fitted curve in the direction sought with a large enough effect; inconclusive means small, poorly fitted or top-dose-only effect, or another doubt; inactive means no such curve, though single readings can be large; an effect the other way counts as inactive or inconclusive.

SMILES	Rab9 prom act	FLuc modulator	ELG1 genotoxic	SMN2 splice up	NPC1 promoter act	p53 reactivator
N/C(=N\OCc1ccc([N+](=O)[O-])cc1)c1ccncc1	-	15µM	?	16µM	?	-
Cn1cccc1/C=C1\SC(=S)N(CC(=O)O)C1=O	-	?	-	-	-	-
O=C(c1cc(COc2ccc(F)cc2Cl)on1)N1CCSCC1	4µM	11µM	?	.	2.8µM	?
CCCn1c(C)cc(C(=O)COC(=O)c2ccc(Cl)c(S(=O)(=O)N3CCCC3)c2)c1C	-	2.4µM	-	-	-	-
O=C(O)CSc1nnc(-c2ccccc2)o1	-	-	-	-	-	-
Cc1ccc(C(=O)N/C(=C\c2ccco2)C(=O)NCCc2c[nH]c3ccccc23)cc1	-	15µM	-	-	-	-
COc1cccc(OC)c1C(=O)OCCCOC(=O)c1c(OC)cccc1OC	-	-	-	.	-	-
Cc1ccc(N2C(=O)C3C(C2=O)C2C=CC3C23CC3)cc1 (centres undefined)	-	11µM	-	-	-	-
Oc1ccc(Cl)cc1-c1cc(-c2ccccc2)n[nH]1	-	?	-	-	-	?
COc1cccc(C2=NN(S(C)(=O)=O)C(c3cccs3)C2)c1 (centres undefined)	2.82µM	?	-	.	-	-
Cc1ccc(NC(=O)c2cccs2)cc1NC(=O)c1cccc(F)c1	-	?	-	.	-	.
CCN(CC)CCNC(=O)C1CCN(c2nn3cc(-c4ccc(F)cc4)nc3s2)CC1	.	21µM	.	.	.	.
CC1(C)C(=O)C=C[C@]2(C)C1CC(=O)[C@]1(C)C2CC[C@@]2(C)C(c3ccoc3)OC(=O)C3O[C@@]321 (some centres undefined)	.	.	.	-	.	.
Cc1ccc(C(=O)NC(=S)NNC(=O)c2ccccc2O)cc1	-	?	-	.	-	-
CCCNC(=O)Cn1ncc2c3ccccc3n(CCC)c2c1=O	.	-	.	.	.	.
N#C/C(=C\c1ccccn1)c1ccccn1	?	?	-	.	-	?
N#[N+]c1ccc(Nc2ccccc2)cc1	.	.	.	-[9.22 µM]	.	.
O=C(N/N=C\CCc1ccccc1)c1ccco1	-	-	-	?	-	-
C/C(=N\NC(=O)c1nc2ccccn2c1C)c1cc2ccccc2o1	-	-	-	-	-	-
O=C(O)Cc1ccc(OCc2ccc(Cl)nc2)cc1	-	15µM	-	-	-	-
O=S(=O)(Cc1ccccc1)c1nnnn1C1CCCCC1	.	.	.	-	.	.
CCOc1ccccc1CSc1nc2ccccc2[nH]1	-	?	-	-	-	-
Cc1nc2c(s1)sc1ccccc12	-	24µM	-	-	-	-
Cc1ccc(/C(N)=N/OC(=O)COc2ccccc2Cl)cc1	-	19µM	23µM	-	-	?
COc1cc2c(cc1OC)C(C)N(C(C)=O)CC2 (centres undefined)	-	-	?	0.631µM	-	-
SMILES	Rab9 prom act	FLuc modulator	ELG1 genotoxic	SMN2 splice up	NPC1 promoter act	p53 reactivator
COc1ccc(CCNC(=O)CCc2c(C)c3cc4c(C)coc4cc3oc2=O)cc1	.	-	.	-	.	.
Cc1o[nH]c(=O)c1CCC(N)C(=O)O (centres undefined)	.	.	.	-	.	.
COc1cc(CCN2C(=O)c3cccc4cccc(c34)C2=O)c(S(=O)(=O)NCCO)cc1OC	-	13µM	-	.	-	-
COc1ccccc1Cn1cc(C(=O)c2ccc(C)cc2)c(=O)c2cc(F)cc(F)c21	.	-	.	-	.	.
Cc1ccc(CNC(=O)C(Cc2ccccc2)NS(=O)(=O)c2cccs2)cc1 (centres undefined)	-	-	-	18µM	-	-
O=C(COc1ccc(F)cc1)NCCc1nc2ccccc2[nH]1	.	-	.	-	.	.
CCCC(=O)Nc1sc2c(c1C#N)CCCCC2	2.8µM	9.5µM	?	11µM	3.2µM	?
COc1ccc(-c2nc3cc([N+](=O)[O-])ccc3o2)cc1	1.6µM	0.48µM	?	.	2.5µM	-
CCc1cccc(C)c1NC(=O)C1=C(C)C(=O)OC12CCC(C)CC2 (centres undefined)	.	-	.	-	.	.
CO[C@]1(NC(=O)C2SC(=C(C(N)=O)C(=O)O)S2)C(=O)N2C(C(=O)O)=C(CSc3nnnn3C)CS[C@H]21 (some centres undefined)	.	.	.	-	.	.
Cc1ccc(-c2onc3ccc(C(=O)/C=C/N(C)C)cc23)cc1	-	15µM	-	.	-	-
FC(F)(F)c1cnc(-c2cnc(-c3ccccn3)nc2)c(Cl)c1	0.71µM	11µM	-	11µM	?	-
Oc1ccc2ccccc2c1/C=N/Nc1nnc(-c2ncc[nH]2)c2ccccc12	-	3.4µM	-	-	-	?
COc1cc(NC(=O)C2CCN(S(=O)(=O)c3ccc4[nH]c(=O)oc4c3)CC2)cc(OC)c1	-	-	-	.	-	-
CC(C)OC(=O)CC(=O)CSc1nc2c(cc1C#N)CCCCCC2	-	?	-	-	-	-
O=C(N/N=C/c1ccc([N+](=O)[O-])o1)C(=O)Nc1ccc(C(=O)O)cc1	-	-	-	.	-	-
CCCN(CCC)CC(O)Cn1cc(/C=C/C(=O)c2ccc(OCC)cc2)c2ccccc21 (centres undefined)	.	-	.	-	.	.
COc1ccc(C2=C(C)C(=NCCCN3CCN(c4cc(C)ccc4C)CC3)NS2(=O)=O)cc1	.	-	.	.	.	.
Cc1ccc(SCc2ccc(C(=O)Nc3ccccc3C(=O)NC(C)C)cc2)cc1	-	-	-	.	-	-
CS(=O)(=O)C1=NSC2=NC(=O)/C(=C\c3ccc(-c4ccccc4)o3)C(=N)N21	-	12µM	-	-	-	-
Cc1cccc(NC(=O)COc2ccccc2)c1	-	-[2.3 µM]	?	-	-	?
C/C(=N\NC(=O)c1ccc(Br)cc1)c1cccnc1	?	13.5µM	?	.	-	-
COc1ccc(-c2cc(C(=O)N3CCC3)c3ccccc3n2)cc1OC	-	-	-	.	-	-
COc1ccc(CCN2C(=O)c3oc4cc(C)cc(C)c4c(=O)c3C2c2ccc(F)cc2)cc1OC (centres undefined)	.	-	.	-	.	.
COc1ccc(-c2cc(C(=O)Nc3sc4c(c3C#N)CCCC4)c3ccccc3n2)cc1	-	15.1µM	-	-	-	-
SMILES	Rab9 prom act	FLuc modulator	ELG1 genotoxic	SMN2 splice up	NPC1 promoter act	p53 reactivator
O=C(CSc1cccc[n+]1[O-])Nc1cc2c(cc1Cl)C(=O)c1ccccc1C2=O	?	11µM	-	11µM	?	?
CCN(CC)c1ccc(-c2nc3cnccc3n2C)cc1	4µM	4.8µM	?	?	4µM	-
O=C(Nc1cccc2ccccc12)c1ccccc1Cl	-	-	-	.	-	-
c1ccc2c(c1)ncn2CCCOc1ccc2c(c1)CCC2	-	15µM	-	-	-	-
O=C(Nc1ccccc1[N+](=O)[O-])C1COc2ccccc2O1 (centres undefined)	3.55µM	9.53µM	?	.	2.82µM	-
Oc1ccc(/C=N/NC(=S)Nc2cccnc2)cc1	?	6.7µM	?	.	3.2µM	-
CC1CCN(c2nc(-c3ccncc3)nc3ccccc23)CC1	-	-	-	-	-	-
O=C(N/N=C/c1cccc([N+](=O)[O-])c1O)c1cccs1	-	13.5µM	-	-	-	?
O=C(COC(=O)c1ccc(Cl)s1)c1cc2ccccc2o1	-	24µM	-	-	-	-
CN(C)S(=O)(=O)Nc1ccc2c(c1)Cc1ccccc1-2	-	27µM	?	?	-	?
Cc1cn(CCC(=O)Nc2ccccc2N2CCOCC2)c2ccccc12	?	?	?	.	?	-
CC(=O)Nc1ccccc1C(=O)C(=O)Nc1ccccc1	?	-	-	?	?	?
